NTMT1 inhibitor: NTMT1 methyltransferase inhibition; Q9BV86; 59,000 tested, 2.5% active; AID 1645870; Potency, µM (doses to about 114 µM), for the others: top-dose activity change, negative = inhibition, hits mostly inhibitors; NTMT1 MTase-Glo SAH luminescence, purified enzyme;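 further: potency means the concentration at half of the fitted maximal effect; plate controls were DMSO vehicle for no effect and no enzyme for full effect; nearly all actives have a fitted effect of over 65% in size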
PMP22 txn prim: modulators of PMP22 gene transcription in S16 Schwann cells; S16 Pmp22-F2sN Schwann cells, FLuc/NLuc coincidence luminescence, 24 h; Potency, µM (titrated, usually from 57.5 µM), without a hit: top-dose activity change, negative = inhibition, usual class: inhibitors; 43,000 tested, 2% active; active means clear falling dose curves in both reporters; inconclusive means both reporters move, but less clearly or upward; inactive means either reporter flat; the % is the NLuc reporter signal; further: potency means the concentration at half of the fitted maximal effect; on the % scale 0 is the no-effect control and ±100 the full control effect
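Luminescent read-out of sequential FLuc and NLuc signals from a reporter embedded in the Pmp22 3' UTR of S16 Schwann cells, taken after 24 h compound exposure at 37C; compounds reducing both signals score as inhibitors of expression.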
pS6 MEF inh: inhibitors of mTORC1 signaling in Tsc2-/- p53-/- MEF cells | Tsc2-/- p53-/- MEF, phospho-rpS6 immunofluorescence/PI, 24 h | Potency, µM (highest dose often 38.3 µM), for the others: top-dose activity change, negative = inhibition, hits mostly inhibitors | 44,000 tested, 0.78% active | AID 493208;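 further: potency means the concentration at half of the fitted maximal effect; plate controls were DMSO for no effect and rapamycin for full effect; nearly all actives have a fitted effect of over 50% in size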
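Immunofluorescence of rpS6 phosphorylation in Tsc2-/-, p53-/- MEFs after 24 h compound exposure, normalized to propidium iodide signal. Activity is expressed as % positive cells, thresholded with 7.5 nM rapamycin.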
GALC G270D up: enhancers of human galactocerebrosidase G270D mutant activity in cells; P54803; 145M-Twi-hGALC-G270D cells (Twitcher mouse brain line with human GALC G270D), HMU-beta-Gal fluorescence, 48 h; Potency, µM (series often up to 57.5 µM), most hits filed as activators; 45,000 tested, 0.1% active; AID 1159614; further: potency means the concentration at half of the fitted maximal effect; 0% is about no effect; nearly all actives have a fitted effect of over 65% in size
Target sequence (P54803 whole entry G286D): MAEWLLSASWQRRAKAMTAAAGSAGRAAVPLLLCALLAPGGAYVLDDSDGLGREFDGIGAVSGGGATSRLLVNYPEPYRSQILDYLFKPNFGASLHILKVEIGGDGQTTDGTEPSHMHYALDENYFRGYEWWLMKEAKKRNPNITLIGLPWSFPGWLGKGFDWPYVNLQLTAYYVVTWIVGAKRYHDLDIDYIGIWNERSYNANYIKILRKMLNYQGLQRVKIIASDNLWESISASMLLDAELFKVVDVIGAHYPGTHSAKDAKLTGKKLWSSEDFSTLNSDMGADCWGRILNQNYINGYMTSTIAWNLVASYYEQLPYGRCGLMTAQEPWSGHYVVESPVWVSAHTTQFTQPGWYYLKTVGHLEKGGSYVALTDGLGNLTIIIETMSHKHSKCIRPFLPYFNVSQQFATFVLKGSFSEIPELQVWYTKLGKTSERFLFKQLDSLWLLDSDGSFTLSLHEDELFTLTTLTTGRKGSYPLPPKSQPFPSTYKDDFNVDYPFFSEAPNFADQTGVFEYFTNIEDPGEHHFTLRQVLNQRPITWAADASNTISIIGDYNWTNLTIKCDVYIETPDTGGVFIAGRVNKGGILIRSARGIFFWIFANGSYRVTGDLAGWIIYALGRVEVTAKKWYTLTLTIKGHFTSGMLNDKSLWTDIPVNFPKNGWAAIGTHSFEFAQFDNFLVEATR
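Live 145M-Twi cells (Twitcher mouse brain-derived, GALC-null) stably expressing human GALC-G270D, with a wild-type GALC line, were compound-treated. Residual GALC activity was then read as fluorescence from 0.1 mM final HMU-β-gal at pH 5.2; higher signal means activation.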
S16 F2sN tox: cytotoxicity in S16 Pmp22-F2sN Schwann cells | S16 Pmp22-F2sN Schwann cells (luciferase reporters placed in the Pmp22 gene) viability, CellTiter-Glo, 24 h | Potency, µM (titrated, usually from 57.5 µM), for the others: at the top dose activity change, negative = cytotoxicity, actives largely listed as cytotoxic | 43,000 tested, 0.48% active; further: potency means the concentration at half of the fitted maximal effect; on the % scale 0 is the no-effect control and ±100 the full control effect; nearly all actives have a fitted effect of over 65% in size
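Luminescence from CellTiter-Glo, read by CCD camera after a 15 min room-temperature incubation, served as the viability signal. Reporter Schwann cells (S16 Pmp22-F2sN) had been treated with pin-transferred compounds for 24 h at 37C.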
OvCa metastasis: ovarian cancer metastasis inhibition, 3D TME model; SKOV3ip1-GFP adhesion/invasion on 3D omental model, fluorescence; Potency, µM (series often up to 45.8 µM), without a hit: top-dose activity change, negative = inhibition, most hits filed as inhibitors; 46,000 tested, 0.1% active;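 further: potency means the concentration at half of the fitted maximal effect; plate controls were DMSO wells for no effect and tomatine positive control wells for full effect; nearly all actives have a fitted effect of over 65% in size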
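qHTS, 4-pt dose (0.36-46 umol/L); SKOV3ip1-GFP, 1,200 cells/well, no FBS; primary omental fibroblast/mesothelial co-culture 48 h pre-grown; 2 h RT + 16 h 37 C; PBS wash, 4% PFA; GFP count 488/509 nm.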
NLuc saturating: inhibits NanoLuc at saturating substrate, PMP22 counter-screen | shares compounds with PMP22 txn prim | Secreted NLuc enzyme (filtered S16 cell medium), Nano-Glo luminescence | Potency, µM (doses to about 57.5 µM), for inactives: at the highest dose activity change, negative = inhibition, actives largely listed as inhibitors | 690 tested, 4% active | AID 1508638; further: potency means the concentration at half of the fitted maximal effect; on the % scale 0 is the no-effect control and ±100 the full control effect
NLuc Km counter: inhibits NanoLuc under Km conditions, PMP22 counter-screen; shares compounds with PMP22 txn prim; secreted NLuc enzyme, coelenterazine luminescence, Km conditions; Potency, µM (highest dose often 57.5 µM), for inactives: at the top dose activity change, negative = inhibition, hits mostly inhibitors; 690 tested, 5% active; further: potency means the concentration at half of the fitted maximal effect; on the % scale 0 is the no-effect control and ±100 the full control effect
FLuc counter: firefly luciferase enzyme inhibition artifact for PMP22 screen | shares compounds with PMP22 txn prim | purified P. pyralis FLuc, luminescence, 10 min | Potency, µM (series often up to 57.5 µM), for the others: at the highest dose activity, negative = inhibition, hits mostly inhibitors | 690 tested, under 10 active | AID 1508640; further: % of control where 0% means no effect
S16 F2sN tox cnf: S16 Schwann cell cytotoxicity, confirmatory. shares compounds with PMP22 txn prim. S16 Schwann cells viability, CellTiter-Glo ATP luminescence, 24 h. Potency, µM (series often up to 57.5 µM), for inactives: top-dose activity change, negative = viability loss, usual class: cytotoxic. 690 tested, 7% active. AID 1508641; further: potency means the concentration at half of the fitted maximal effect; on the % scale 0 is the no-effect control and ±100 the full control effect
PMP22 txn conf: PMP22 transcription modulation, confirmatory. S16 Schwann cells Pmp22-F2sN, dual luciferase, 24 h. Potency, µM (highest dose often 57.5 µM), without a hit: top-dose activity change, negative = inhibition, hits mostly inhibitors. 690 tested, 22% active. shares compounds with PMP22 txn prim. AID 1508646; active means clear falling dose curves in both reporters; inconclusive means both reporters move, but less clearly or upward; inactive means either reporter flat; the % is the FLuc reporter signal; further: potency means the concentration at half of the fitted maximal effect
PMP22 HiBiT cnf: rat PMP22 protein level modulation, confirmatory | shares compounds with PMP22 txn prim | S16 Schwann cells Pmp22-HiBiT, luminescence, 48 h | Potency, µM (doses to about 27.9 µM), without a hit: at the top dose activity change, negative = inhibition, most hits filed as inhibitors | 95 tested, under 10 active
Target sequence (P25094 whole entry, looked up): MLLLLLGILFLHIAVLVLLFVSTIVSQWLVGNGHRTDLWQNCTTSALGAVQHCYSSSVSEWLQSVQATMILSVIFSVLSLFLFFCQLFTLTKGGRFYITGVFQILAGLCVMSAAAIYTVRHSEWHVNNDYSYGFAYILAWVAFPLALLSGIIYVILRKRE
* = called active by the depositor; i = inactive; ? = inconclusive; · = not tested or not shown; ! = a repeat was not active; [ ] = dose if it differs, or a comment. Most compounds without a hit are left out; they make up all but 3.6% or so of the library. Unless noted, the call rests on the fitted dose curve; in most records, active means well fitted curve in the direction sought with a large enough effect; inconclusive means small, poorly fitted or top-dose-only effect, or another doubt; inactive means no such curve, though single readings can be large; an effect the other way counts as inactive or inconclusive.

SMILES | NTMT1 inhibitor | PMP22 txn prim | pS6 MEF inh | GALC G270D up | S16 F2sN tox | OvCa metastasis | NLuc saturating | NLuc Km counter | FLuc counter | S16 F2sN tox cnf | PMP22 txn conf | others
N#C/C(=C\c1ccc(OCc2ccc(Cl)cc2Cl)cc1)c1nc2ccccc2[nH]1 | ? | ? | 2% | i | 0% | i | · | · | · | · | ·
COc1ccc2c(NC(=O)Nc3cccc(C(F)(F)F)n3)ccnc2c1 | -4%[57.5 µM] | · | · | · | · | · | · | · | · | · | ·
CC(C)(C)c1ccc(-c2ccc(=O)n(CC(=O)NCCc3ccccc3)n2)cc1 | 15% | · | · | · | · | · | · | · | · | · | ·
CC(C)CN(C[C@H](O)[C@H](Cc1ccccc1)NC(=O)O[C@H]1CCOC1)S(=O)(=O)c1ccc(N)cc1 | 2%[57.5 µM] | · | · | · | · | -6% | · | · | · | · | ·
CSc1ccc(CCNC(=O)c2c(C)nn(-c3ccc(F)cc3)c2-n2cccc2)cc1 | 8% | 15µM* | 0% | i | -13% | 6% | -13% | 4% | -12% | -15% | ?
CCOC(=O)N1CCN(Cc2nc3cc([N+](=O)[O-])ccc3n2C(C)C)CC1 | -7% | ? | -17% | i | -17% | -11% | -5% | 0% | 3% | ? | -5%
Cc1ccc2nc3sc(C(=O)Nc4ccncc4)cc3cc2c1 | -25% | · | · | · | · | · | · | · | · | · | ·
CC1=Nc2cc(C(=O)NC3CCCC3)ccc2Sc2ccc(Br)cc21 | 10% | ? | ? | i | 3% | 25% | · | · | · | · | ·
Cc1cc(Nc2cccc(Br)c2)n2c(nc3ccccc32)c1C#N | 17% | 9µM* | -5% | i | ? | i | -18% | ? | 7% | 10% | ?
CCOc1ccccc1NC(=O)c1c(NCc2ccc(C)o2)sc2c1CCCCC2 | 25µM* | 13µM* | -10% | i | -20% | 1% | ? | ? | -26% | 1% | ?
Cc1c(C(=O)OC2CCCCC2)[nH]c2c1C(=O)CC(c1ccccc1Cl)C2 (stereo not given) | 7% | 6µM* | ? | i | ? | 2% | -19% | ? | -19% | -18% | -45%
CCOC(=O)c1c(C)[nH]c(CCC(=O)NCCCN2CCN(c3cc(Cl)ccc3C)CC2)c1C | ? | 15µM* | ? | i | ? | ? | -11% | 4% | -3% | ? | ?
Cc1ccc(NC(=O)Cn2c(=O)n(CCCC(=O)NCc3ccc4c(c3)OCO4)c(=O)c3ccccc32)cc1 | -19% | ? | -15% | i | 11% | i | · | · | · | · | ·
CC(=O)c1c(C)oc2c1cc(NS(=O)(=O)c1ccc(Br)cc1)c1ccccc12 | 5% | ? | -8% | i | ? | 0% | · | · | · | · | ·
Oc1ccc2ccccc2c1SSc1c(O)ccc2ccccc12 | 8.9µM*! | · | · | · | · | 26µM* | · | · | · | · | ·
CCc1nn(CC(=O)N(CC)Cc2ccccc2)c(=O)c2cc3occc3n12 | 0% | ? | 0% | i | 6% | i | -20% | ? | 3% | 5% | -3%
Cc1nc2cccnc2n1C1CCN(S(=O)(=O)c2ccc(C(C)C)cc2)CC1 | -4% | 17µM* | -23% | i | ? | -2% | -14% | 3% | 4% | -11% | -33%
O=C(CCS(=O)(=O)c1cc(Br)cc2c1N(C(=O)C1CC1)CC2)N1CCN(c2cccc(C(F)(F)F)c2)CC1 | 18% | 13µM* | -4% | i | ? | -27% | -3% | 11% | 5% | 5% | -43%
Cc1ccc2c(c1)C=Cc1cc(C)ccc1C2c1cn(Cc2ccc(C(=O)Nc3nn[nH]n3)o2)c(=O)[nH]c1=S | 6%[57.5 µM] | · | · | · | · | · | · | · | · | · | ·
C=C1C(=O)O[C@H]2C[C@@H](C)[C@@H]3CCC(=O)[C@@]3(C)C[C@H]12 | 2%[57.5 µM] | · | · | · | · | · | · | · | · | · | ·
Cc1ccc(C(=O)Nc2ccc(S(=O)(=O)N3CCC(c4nc5ccccc5s4)CC3)cc2)cc1 | 1% | 12µM* | 2% | i | 8% | -13% | 0% | 5% | 6% | -47% | 15µM* | PMP22 HiBiT cnf=?
CC1(C(=O)O)CCCC2(C)C3CC4C5CC3(CCC12)CC45C (stereo not given) | -5%[57.5 µM] | · | · | · | · | · | · | · | · | · | ·
COc1ccc(NC(=O)CCS(=O)(=O)c2nc(-c3cccs3)cc(C(F)(F)F)n2)cc1 | 14% | 7.6µM* | ? | i | ? | ? | -17% | ? | -7% | ? | 12µM* | PMP22 HiBiT cnf=23%
Cc1ccc(NC(=O)CSc2ncc3c(n2)-c2ccccc2N(C)S3(=O)=O)c(Cl)c1 | ? | 6.4µM* | 2% | i | 15% | -8% | ? | 4% | -3% | -15% | ?
CCCNC(=O)c1ccc2c(c1)sc1nc(-c3ccc(C)cc3)cn12 | 14% | -29% | -2% | i | 2% | 11% | · | · | · | · | ·
Cc1ccc(O)c(-c2n[nH]c3c2C(c2ccc(F)cc2)N(Cc2ccco2)C3=O)c1 (stereo not given) | -16% | 20µM* | 5% | i | -17% | ? | -15% | ? | -3% | 13% | -26%
Cc1ccc(C(=O)CSc2nnc(-c3ccccc3)n2-c2ccccc2)cc1 | 3% | -17% | 9% | i | ? | 8% | · | · | · | · | ·
